Data as given in the supplement of paper PMC9262897, “Low-cost anti-mycobacterial drug discovery using engineered E. coli” (Nature Communications, 2022).
Structures can show the parent of a compound that is named as a salt. ± gives the standard deviation of the averaged measurements.

Columns and labels:
Experiment in all cases: growth (OD600 after 10 h); higher = more growth (less inhibition)
[1] = tested on: E. coli TESEC Alr+ wild-type control; conditions: compound 0.1 mM; raw OD600 reference: median of DMSO wells 0.241, cell-free background 0.041
Protocol: (§1)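 TESEC Mtb Alr E. coli, or the Alr+ wild-type control, in 384-well plates with Prestwick library compounds at 0.1 mM and 1% DMSO, across arabinose induction levels of 1E3 to 1E7 nM. Growth is read as OD600 after 10 h at 37 °C in triplicate biological replicates.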

[2] = tested on: E. coli TESEC Mtb Alr; conditions: compound 0.1 mM
Protocol: as §1

[3] = tested on: E. coli TESEC Mtb Asd; conditions: compound 0.1 mM
Protocol: (§2)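 TESEC E. coli strains in which the native enzyme is deleted and replaced by arabinose-inducible Mtb Asd, DapB, CysH or TrpD, each grown in its selective medium. Strains were screened against the Prestwick library at 0.1 mM and 1% DMSO in 384-well format at low and high arabinose induction. Growth is read as OD600 after 10 h in triplicate.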

[4] = tested on: E. coli TESEC Mtb DapB; conditions: compound 0.1 mM
Protocol: as §2

[5] = tested on: E. coli TESEC Alr+ wild-type control; conditions: compound 0.1 mM; raw OD600 reference: median of DMSO wells 0.49, cell-free background 0.052
Protocol: (§3)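 TESEC Mtb Alr E. coli (ΔaraC ΔtolC ΔentC Δalr ΔdadX, arabinose-inducible Mtb Alr) or the Alr+ wild-type control strain, grown in defined M9-fructose medium without D-alanine in 96-well plates with Prestwick library compounds at 0.1 mM and 1% DMSO. Low Alr induction is 0.1 µM arabinose and high induction is 10 mM arabinose.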

[6] = tested on: E. coli TESEC Mtb Alr; conditions: compound 0.1 mM; remark: listed apart in the source
Protocol: as §3

[7] = arabinose 1000 nM, raw OD600 reference: median of DMSO wells 0.294, cell-free background 0.041
[8] = arabinose 10000 nM, raw OD600 reference: median of DMSO wells 0.264, cell-free background 0.041
[9] = arabinose 100000 nM, raw OD600 reference: median of DMSO wells 0.201, cell-free background 0.041
[10] = arabinose 1000000 nM, raw OD600 reference: median of DMSO wells 0.193, cell-free background 0.041
[11] = arabinose 10000000 nM, raw OD600 reference: median of DMSO wells 0.146, cell-free background 0.041
[12] = arabinose induction (level): High, raw OD600 reference: median of DMSO wells 0.331, cell-free background 0.041
[13] = arabinose induction (level): Low, raw OD600 reference: median of DMSO wells 0.417, cell-free background 0.041
[14] = arabinose induction (level): High, raw OD600 reference: median of DMSO wells […], cell-free background 0.041
[15] = arabinose induction (level): Low, raw OD600 reference: median of DMSO wells 0.227, cell-free background 0.041
[16] = arabinose 100 nM, raw OD600 reference: median of DMSO wells 0.413, cell-free background 0.052
[17] = arabinose 10000000 nM, raw OD600 reference: median of DMSO wells […], cell-free background 0.052

| Structure (SMILES) | growth [1] | growth [2, 7] | growth [2, 8] | growth [2, 9] | growth [2, 10] | growth [2, 11] | growth [3, 12] | growth [3, 13] | growth [4, 14] | growth [4, 15] | growth [5] | growth [6, 16] | growth [6, 17] |
| --- | --- | --- | --- | --- | --- | --- | --- | --- | --- | --- | --- | --- | --- |
| CCn1cc(C(=O)O)c(=O)c2cnc(N3CCNCC3)nc21 [Pipemidic acid] | 0.116 ± 0.0069 | 0.0801 ± 0.033 | 0.063 ± 0.0022 | 0.117 ± 0.0072 | 0.0845 ± 0.028 | 0.147 ± 0.0057 | 0.157 ± 0.019 | 0.149 ± 0.014 | 0.188 ± 0.0053 | 0.168 ± 0.0065 | 0.158 ± 0.008 | 0.156 ± 0.021 | 0.082 ± 0.0092 |
| CC(C)(S)C(N)C(=O)O (racemic) [D,L-Penicillamine] | 0.251 ± 0.0054 | 0.307 ± 0.016 | 0.2563 ± 0.0018 | 0.187 ± 0.021 | 0.187 ± 0.0061 | 0.146 ± 0.0078 | 0.307 ± 0.03 | 0.413 ± 0.018 | 0.18 ± 0.023 | 0.205 ± 0.024 | 0.437 ± 0.0091 | 0.403 ± 0.0076 | 0.35 ± 0.014 |
| C=C1C(=O)O[C@H]2[C@H]1CC/C(C)=C/CC[C@@]1(C)O[C@@H]21 [Parthenolide] | 0.157 ± 0.0041 | 0.303 ± 0.0032 | 0.27 ± 0.0042 | 0.232 ± 0.014 | 0.185 ± 0.0044 | 0.157 ± 0.0078 | 0.155 ± 0.0046 | 0.269 ± 0.036 | 0.2 ± 0.0037 | 0.224 ± 0.022 | 0.488 ± 0.038 | 0.404 ± 0.013 | 0.316 ± 0.02 |
| CC(C)(C)NC(=O)[C@@H]1CN(Cc2cccnc2)CCN1C[C@@H](O)C[C@@H](Cc1ccccc1)C(=O)N[C@H]1c2ccccc2C[C@H]1O [Indinavir sulfate] | 0.2105 ± 0.00051 | 0.293 ± 0.014 | 0.241 ± 0.0041 | 0.221 ± 0.02 | 0.149 ± 0.0054 | 0.139 ± 0.004 | 0.239 ± 0.05 | 0.403 ± 0.025 | 0.216 ± 0.0067 | 0.286 ± 0.022 | 0.558 ± 0.12 | 0.422 ± 0.014 | 0.281 ± 0.01 |
| C#C[C@]1(O)CC[C@H]2[C@@H]3CCC4=Cc5oncc5C[C@]4(C)[C@H]3CC[C@@]21C [Danazol] | 0.154 ± 0.027 | 0.168 ± 0.026 | 0.174 ± 0.022 | 0.152 ± 0.012 | 0.125 ± 0.0017 | 0.152 ± 0.0057 | 0.295 ± 0.075 | 0.277 ± 0.022 | 0.169 ± 0.0079 | 0.176 ± 0.0079 | 0.46 ± 0.05 | 0.4015 ± 0.0024 | 0.309 ± 0.026 |
| O=C(O)CCCC[C@@H]1SC[C@@H]2NC(=O)N[C@@H]21 [Biotin] | 0.257 ± 0.0089 | 0.309 ± 0.0092 | 0.265 ± 0.016 | 0.217 ± 0.028 | 0.206 ± 0.018 | 0.145 ± 0.0046 | 0.347 ± 0.05 | 0.418 ± 0.045 | 0.18 ± 0.0081 | 0.208 ± 0.022 | 0.615 ± 0.056 | 0.408 ± 0.0076 | 0.354 ± 0.014 |
| c1ccc(CNc2ncnc3nc[nH]c23)cc1 [Aminopurine, 6-benzyl] | 0.208 ± 0.0066 | 0.243 ± 0.0086 | 0.262 ± 0.006 | 0.19 ± 0.014 | 0.166 ± 0.0054 | 0.149 ± 0.013 | 0.279 ± 0.014 | 0.339 ± 0.072 | 0.169 ± 0.0055 | 0.197 ± 0.022 | 0.509 ± 0.077 | 0.416 ± 0.0048 | 0.361 ± 0.0061 |
